Calls of active or inactive are those of the source. The calls were made as follows: active = hit-call score of the fitted dose curve at least 0.9, where 1 is the maximum; inactive = score below 0.9.
Test: BSK_SAg_SRB: Viability Assessment in the BioMAP Diversity Plus: SAg Assay (AID 2283096);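 also: cells read one day after compound addition; hits may be either gain or loss of signal compared with DMSO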
Conditions: primary human HUVEC with PBMC
Protocol: BSK_SAg is a cell-based, multiplexed-readout assay that uses umbilical vein endothelium and peripheral blood mononuclear cells, a human vascular primary cell co-culture, with measurements taken at 24 hours after chemical dosing in a 96-well plate.BSK_SAg_SRB is an assay component measured in the BSK_SAg assay. It measures protein content, a form of viability reporter, as detected with absorbance signals by Sulforhodamine staining technology.Data from the assay component BSK_SAg_SRB was analyzed into 1 assay endpoint. This assay endpoint, BSK_SAg_SRB, was analyzed with bidirectional fitting relative to DMSO as the negative control and baseline of activity. Using a type of viability reporter, gain or loss-of-signal activity can be used to understand changes in the signaling. Furthermore, this assay endpoint can be referred to as a primary readout, because this assay has produced multiple assay endpoints where this one serves a signaling function. To generalize the intended target to other relatable targets, this assay endpoint is annotated to the cell morphology intended target family, where the subfamily is cell conformation.
The levels of cell surface (or secreted, indicated by the prefix "s") biomarker endpoints were measured by ELISA. Overt cytotoxicity to cells in confluent adherent cultures (all systems other than the BT system) was assessed by measuring total protein levels using sulforhodamine B (SRB) staining in parallel cultures at the time of biomarker measurements, indicated as SRB endpoints. For proliferation assays for adherent cell types, individual cell types are cultured at sub-confluence and relative cell numbers quantified by SRB staining at time points optimized for each system (48 h: 3C and CASM3C systems; 72 h: BT and HDF3CGF systems; 96 h: SAg system). SRB was performed by staining cells with 0.1% SRB after fixation with 10% TCA and reading wells at 560 nm.Viability and proliferation of PBMC (T cells) was quantified by Alamar Blue reduction for the SAg and BT systems. For PBMC viability (referred to as PBMC Cytotoxicity within the assay endpoint names), cells were plated (75,000/well in a 96-well plate) and then chemical samples added for 1 h before addition of activators, SEB and TSST-1 (20 ng/mL final concentration each). Cells were incubated for 90 h. Then, Alamar Blue (20 uL/well) (Invitrogen, Cat DAL1100) was added for 6 h, and the plates were read with a fluorescence microplate reader at 546/580 nm (excitation/emission). For PBMC proliferation, cells were plated and activated as above but incubated for only 16 h prior to addition of Alamar Blue. Plates were read after 6 h.

SMILES	AC50	outcome
CCCCCCCCCCCCO	31.3 µM (active)	
CN1C(=O)CC[C@H]1c1cccnc1		inactive
c1ccc2ccccc2c1		inactive
O=C(O)Cc1cc(I)c(Oc2ccc(O)c(I)c2)c(I)c1		inactive
O=c1[nH]sc2ccccc12	26.8 µM (active)	
CN(C[C@@H](CC[N+]12CCC(C3CCCCC3)(CC1)CC2)c1ccc(Cl)c(Cl)c1)C(=O)c1cc(C(F)(F)F)cc(C(F)(F)F)c1	26.9 µM (active)	
CCCCCCCCCCCC[N+](C)(C)C	25.8 µM (active)	
CCO[Si](CCCNC(N)=O)(OCC)OCC		inactive
O=c1ccc2ccccc2o1		inactive
CO[C@H]1/C=C/O[C@@]2(C)Oc3c(C)c(O)c4c(O)c(c(/C=N/N5CCN(C)CC5)c(O)c4c3C2=O)NC(=O)/C(C)=C\C=C\[C@H](C)[C@H](O)[C@@H](C)[C@@H](O)[C@@H](C)[C@H](OC(C)=O)[C@@H]1C		inactive
CC[C@@H]1C[C@H](N(Cc2cc(C(F)(F)F)cc(C(F)(F)F)c2)C(C)=O)c2cc(C(F)(F)F)ccc2N1C(=O)OC(C)C		inactive
CCOC(=O)O[C@H](C)OC(=O)c1ccc2c(c1)cc(C(=O)NC1CCN(C(C)C)CC1)n2Cc1cc(-c2ccc(Cl)s2)on1	6.18 µM (active)	
CCN(CC)C(=O)c1cc(S(=O)(=O)Cc2ccccc2)c(N2CCC(c3ccccc3)CC2)cc1N(CC)CCN(C)C	12.7 µM (active)	
COc1cc(C(=O)NC2CCN(C)CC2)ccc1Nc1ncc2c(n1)N(C1CCCC1)CC(F)(F)C(=O)N2C	18.6 µM (active)	
Cc1cn([C@H]2C[C@H](N=[N+]=[N-])[C@@H](CO)O2)c(=O)[nH]c1=O		inactive
CCCCCCCCCCCO		inactive
Clc1cc(Cl)c2c(c1)N=C1CCCCCN1C2		inactive
CCN(Cc1cccc(S(=O)(=O)O)c1)c1ccc(C(=C2C=CC(=[N+](CC)Cc3cccc(S(=O)(=O)O)c3)C=C2)c2ccccc2S(=O)(=O)[O-])cc1		inactive
O=C(O)c1ccccc1C(=O)OCc1ccccc1		inactive
CCCCCc1ccc(N)cc1		inactive

SMILES	AC50	outcome
NC(=O)c1nc(-c2cccc(-c3cc(F)ccc3OCC(F)(F)C(F)(F)F)c2)n[nH]1	32.7 µM (active)	
CCCOC(=O)c1cc(O)c(O)c(O)c1		inactive
Cc1ccc(C(C)C)cc1		inactive
Oc1ccc2ccccc2c1		inactive
C[C@]12CC[C@@H]3c4ccc(O)cc4CC[C@H]3[C@@H]1CCC2=O		inactive
CC(O)CC(C)(C)O (stereo not given)		inactive
CC(C)(O)c1ccc(CNC(=O)c2cccnc2Oc2ccc3nonc3c2)cc1		inactive
CC1(C)NC(=O)N(c2ccc([N+](=O)[O-])c(C(F)(F)F)c2)C1=O		inactive
CN(C)c1ccc(C(=C2C=CC(=[N+](C)C)C=C2)c2ccc(N(C)C)cc2)cc1	7.53 µM (active)	
CCCCCCCCOC(=O)c1cc(O)c(O)c(O)c1	24.8 µM (active)	
CN(C)C(=O)C1(N2CCCCC2)CCN(CC[C@@]2(c3ccc(Cl)c(Cl)c3)CN(C(=O)c3ccccc3)CCO2)CC1	14 µM (active)	
Cc1cc2c(cc1C(F)(F)F)N(C(=O)Nc1ccc(Oc3cccnc3C)nc1)CC2		inactive
CCCCOC(=O)CC(CC(=O)OCCCC)(OC(C)=O)C(=O)OCCCC		inactive
CCCCOC(=O)c1ccc(O)cc1		inactive
CC/C(=C(/CC)c1ccc(O)cc1)c1ccc(O)cc1	23.1 µM (active)	
CCCCCCCCCC(=O)O		inactive
COc1ccc2cc(S(=O)(=O)N[C@H](CC(=O)N[C@H](Cc3ccc(CN4[C@H](C)CCC[C@@H]4C)cc3)C(=O)N(C)C(C)C)c3ccc4c(c3)OCO4)ccc2c1	17.3 µM (active)	
Cc1ncc(CO)c(CO)c1O		inactive
NCc1cccc(C2CCN(C(=O)c3ccc(C#Cc4ccccc4F)o3)CC2)c1	15.2 µM (active)	
CC(C)(C)c1csc(-c2cc3cc(OCc4ccccc4CC(=O)O)ccc3o2)n1	20 µM (active)	
